In PubChem BioAssay AID588398 (Broad Institute, 2011):
Hit rate of the full screen: of about 1,200 compounds, about 110 (9.2%) were called active. Inconclusive results (about 8%) are left out. The list is a sample of the results. Potency and affinity values are given separately. A number with no mark means an inactive call.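 How the source made its calls: active means pathway reporter half-maximal dose under half the control reporter's, or control reporter unaffected while pathway reporter is inhibited; inconclusive means either signal flat at 30 to 70% inhibition or poorly fitted; inactive means the rest.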

Assay: LMP1 TES1 pathway selectivity over dsRED control – imaging, HEK293T, dual-color eGFP/dsRED, cherry-picks, selectivity assay for LMP1 NF-kB inhibitor project, dose response (AID 588398);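 further: 0% = median of neutral control wells and -100% = median of MG132 positive control wells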
Conditions: 48 h; HEK293T Tet-On dsRED counter-screen channel, at 19.5 µM (top of the series); activity change, negative = inhibition: at the top concentration

Row | Structure (SMILES) | activity change, negative = inhibition
1 | CC1Cc2ccccc2N1c1ncnc(N)c1[N+](=O)[O-] (stereo not drawn) | -96.5%
2 | CCCn1c(C)cc(C(=O)CN2C(=O)c3ccccc3S2(=O)=O)c1C | -3.28%
3 | COc1cccc(/C=N/Nc2nccnc2Cl)c1O | -97.3%
4 | COc1ccc(/C=C2\N=C(C)OC2=O)cc1[N+](=O)[O-] | 2.7%
5 | CCN1CCN(Cc2ccc(NC(=O)c3ccc(C)c(NC(=O)c4cccc(-c5cn[nH]c(=O)c5)c4)c3)cc2C(F)(F)F)CC1 | -27.1%
6 | Cc1cc(N)nc(=O)n1C1CC(O)C(CO)O1 (stereo not drawn) | 3.25%
7 | N/C(=N\OC(=O)c1cccc(Br)c1)c1ccccn1 | 32.5%
8 | COc1cc(C=C2CCCC(=Cc3ccc(OCC4CO4)c(OC)c3)C2=O)ccc1OCC1CO1 (stereo not drawn) | -100%
9 | CS(=O)(=O)Nc1ccc(C2=NN(S(C)(=O)=O)C(c3ccccc3)C2)cc1 (stereo not drawn) | -21%
10 | CCSc1nnc(NC(=O)CCn2c(=O)oc3ccccc32)s1 | 0.664%
11 | c1nc(NCc2ccc3c(c2)OCO3)c2cc(-c3ccoc3)ccc2n1 | -90.8%
12 | COc1ccc(N2C3=[N+](CC2(C)O)c2ccccc2CC3)cc1 (stereo not drawn) | 6.25%
13 | c1ccc(-n2nnc3c(N4CCOCC4)ncnc32)cc1 | -0.029%
14 | O=C(NCc1ccco1)C1CC(=O)N(c2cccc(Cl)c2)C1 (stereo not drawn) | -7.25%
15 | COCCn1c(SCC(=O)NCc2ccco2)nnc1-c1c[nH]c2ccccc12 | -19.9%
16 | O=C1CCC(C(=O)N2CCCCCC2)CN1CCc1ccc(Cl)cc1 (stereo not drawn) | 20.9%
17 | COc1ccc(NC(=O)/C(C#N)=C/c2cc(C)n(-c3ccc(N4CCOCC4)c([N+](=O)[O-])c3)c2C)cc1 | -16.2%
18 | CCOC(=O)c1cc(-c2ccccc2)n(CC(=O)Nc2cccc(OC)c2)c1C | 1.88%
19 | CCOC(=O)c1nc(NCc2ccccc2F)c2ccccc2n1 | -11.5%
20 | COc1cc(/C=N/NC(=O)c2cc(C34CC5CC(CC(C5)C3)C4)[nH]n2)ccc1O | 125%
21 | COc1cc(/C=C2\SC(=S)N(NC(=O)c3ccncc3)C2=O)ccc1O | 19%
22 | CCOC(=O)c1cn2nc(N3CCCC3)ccc2n1 | -6.07%

Row | Structure (SMILES) | activity change, negative = inhibition
23 | COc1ccc2[nH]c(-c3ccc(C)cc3)cc(=O)c2c1 | 61%
24 | Cc1ccc(C(=O)Nc2nnc(SCC(=O)N3CCCc4ccccc43)s2)cc1 | -2.69%
25 | O=C(C1CC1)N1N=C(c2ccc(Br)cc2)CC1(O)C(F)(F)F (stereo not drawn) | -8.66%
26 | COc1ccccc1C(=O)Nc1c[nH]c(=O)[nH]c1=O | 18.2%
27 | COc1ccccc1OCc1ccc(C(=O)c2ccccc2)cc1 | 3.8%
28 | COc1ccc(-c2csc(Nc3cccc(C)n3)n2)cc1OC | -8.07%
29 | CS(=O)(=O)c1ccc(Sc2nc3ccccc3s2)c([N+](=O)[O-])c1 | -78.6%
30 | O=C(Nc1ncc(Br)s1)C(Cc1ccccc1)n1cccc1 (stereo not drawn) | 2.81%
31 | CCOc1ccccc1C(=O)NC1CC2CCCC(C1)N2Cc1nnnn1Cc1ccco1 (stereo not drawn) | -15%
32 | O=c1cc(C2CCCCC2)[nH]c(=O)[nH]1 | 13.5%
33 | Cc1ccc(-c2nc3cccnc3o2)cc1NC(=O)COc1ccc(C(C)(C)C)cc1 | 1.26%
34 | CNC(=S)N1N=C(c2cccs2)CC1c1ccc(F)cc1 (stereo not drawn) | 2.39%
35 | Oc1ccc(C=NNC(=S)Nc2ccccc2)nc1 | -90.2%
36 | S=C(N/N=C/c1ccc2ncccc2c1)Nc1cccnc1 | -20.2%
37 | Cn1cc(S(=O)(=O)N2CCN(C(=O)c3ccco3)CC2)c(=O)n(C)c1=O | 18.5%
38 | Cn1cccc1C(=O)OCC(=O)Nc1ccc2c(c1)OCO2 | 2.59%
39 | Cc1cc(C)nc(SCC(=O)OCN2C(=O)c3ccccc3C2=O)n1 | 8.4%
40 | O=C(Nc1ccc(N2CCOCC2)cc1)c1cnccn1 | -6.17%
41 | Cc1ccccc1C(=O)N1CCN(c2ccc(NC(=O)c3ccco3)cc2Cl)CC1 | -42.5%
42 | O=C(CCCOc1ccccc1)N1CCN(c2ccccc2)CC1 | 11.3%
43 | N#CC(C#N)c1ccnc2ccccc12 | -82.8%
44 | COc1ccc(NC(=O)C[C@H]2C(=O)N(CCc3ccccc3)C[C@@H]2c2ccc(OC)cc2)cc1 | -4.86%

Row | Structure (SMILES) | activity change, negative = inhibition
45 | COc1cc(OC)cc(-c2c(C#Cc3ccsc3)c3cc(-c4cc(OC)c(OC)c(OC)c4)ccc3n2C)c1 | 23.9%
46 | COc1cccc(N=Nc2ccc(O)c3ncccc23)c1 | 67.8%
47 | COc1cccc(C2Nc3ccc4ccccc4c3C3=C2C(=O)CC(C)(C)C3)c1OCC(=O)O (stereo not drawn) | -6.54%
48 | COc1ccc(-n2c(C)c([N+](=O)[O-])c3ccc(O)c(CN(C)C)c32)cc1 | -87.1%
49 | COc1ccc(/C=C2\SC(=O)N(CCCC(=O)Nc3ccc(C(=O)O)cc3)C2=O)cc1 | 9.66%
50 | CCc1nc(SCC(=O)c2ccc3c(c2)OCCO3)c2ccccc2n1 | 18.3%
51 | Cc1ccc(C(=O)Nc2ccc3c(c2)OCCO3)cc1 | -12.8%
52 | O=C(Nc1ccc2c(c1)OCCO2)c1ccccn1 | -10.5%
53 | Cc1ccc(C(=O)Nc2ccc3c(c2)OCCO3)c(Cl)c1 | 0.084%
54 | O=C(CCCN1C(=O)[C@H]2CC=CC[C@H]2C1=O)NCc1nc(-c2ccc(Cl)cc2)no1 | 17.4%
55 | CC1(C)CC(=O)C(CC2=C(O)CC(C)(C)CC2=O)=C(O)C1 | 7.08%
56 | CC(C)CC1C(=O)N(Cc2cn(CC3CCCCC3)nn2)CCS(=O)(=O)N1Cc1ccc(-c2ccc(F)nc2)cc1 (stereo not drawn) | -20.1%
57 | Cc1cc(=O)[nH]c(N=N/C(=N/Nc2ccccc2C)c2ccccc2)n1 | 9.37%
58 | COC(=O)c1ccccc1NC(=O)CSc1nnnn1C | 9.51%
59 | COc1ccc(S(=O)(=O)NCC(c2cccnc2)N2CCN(c3ccc(F)cc3)CC2)cc1C (stereo not drawn) | -17.3%
60 | O=C(CCNc1cccc(F)c1)c1cc2ccccc2o1 | -15.3%
61 | NC(=O)c1sc2nccc(Nc3ccccc3)c2c1N | -95.8%
62 | Cc1nn(-c2ccccc2)c(Cl)c1C1C(C#N)=C(N)Oc2n[nH]c(C)c21 (stereo not drawn) | -74.2%
63 | O=S(=O)(c1ccc2c(c1)C(=NO)c1cc(S(=O)(=O)N3CCCCC3)ccc1-2)N1CCCCC1 | -16.7%
64 | COc1ccc(S(=O)(=O)N2CCOCC2)cc1NC(=O)COC(=O)CCS(=O)(=O)c1ccc(C)cc1 | -0.234%
65 | Oc1ccc2ccccc2c1N=Nc1ccccn1 | -97.9%
66 | c1ccc(C(=NNc2nc3ccccc3s2)c2ccccn2)cc1 | -98.4%

Row | Structure (SMILES) | activity change, negative = inhibition
67 | CCOC(=O)c1sc(NC(=O)CNCc2ccccn2)c(C(=O)OCC)c1C | 15.4%
68 | Oc1c(N=NC(=S)Nc2ccccc2F)c2ccccc2n1Cc1ccccc1 | 13.8%
69 | COc1ccc(OCc2cccc(C(=O)NN)c2)cc1 | 22%
70 | COc1ccc(C=C2OC(=O)C(C(C)=O)=C2O)cc1 | 8.52%
71 | COc1ccc(-c2[nH]ncc2/C=N\NS(=O)(=O)c2ccc(Cl)cc2)cc1 | 3.98%
72 | Cc1ccc(CCNC(=O)Cc2ccc(NC3=NC4CS(=O)(=O)CC4S3)cc2)cc1 (stereo not drawn) | -0.295%
73 | O=C(NN1C(=O)C2C3C=CC(C4CC34)C2C1=O)c1cccc(Cl)c1 (stereo not drawn) | -7.95%
74 | CCc1ccccc1NC(=O)COC(=O)c1c(C)nsc1NC | -8.52%
75 | Oc1c(N=NC(=S)Nc2ccccc2F)c2ccccc2n1Cc1ccccc1Cl | 13.7%
76 | O=c1cc(Cl)nc2ccccn12 | -0.736%
77 | COc1ccc(-c2cc(C(=O)N3CCCC3)no2)cc1 | -22.8%
78 | COc1ccc(CNC(=O)N2[C@H]3CC[C@@H]2C=C(c2ccc(F)cc2OCc2ccccc2)C3)cc1OC | -6.06%
79 | COc1cc(C(=O)Oc2ccccc2/C=N/NC(=O)c2ccc(C)c(Cl)c2)cc(OC)c1OC | 17.4%
80 | CCCC(=O)NCCCc1nc2ccccc2[nH]1 | -6.63%
81 | O=C(Nc1nc(-c2ccccn2)cs1)c1ccc(Cl)s1 | 12.3%
82 | O=C(c1ccccc1)C(CCC(CN1CCOCC1)C(=O)c1ccccc1)CN1CCOCC1 (stereo not drawn) | -99.1%
83 | COc1ccc(C(=O)NCCN2CCOCC2)cc1[N+](=O)[O-] | 2.04%
84 | CCON1C(=O)C2(CCCCC2)C(=O)C12C=CCCC2 (stereo not drawn) | 4.85%
85 | COc1cc(N(C)C)c([N+](=O)[O-])cc1C(=O)N1CCN(Cc2ccccc2)CC1 | -24.6%
86 | CC1CCN(C(=O)/C(=C\c2cccs2)NC(=O)c2ccccc2)CC1 | -15.3%
87 | CCn1c(NC(=O)c2ccc(C)cc2)c2ccccc2nc1=O | -28.1%
88 | COc1ccc2cc(-c3cc(C(=O)OCC(=O)Nc4c(C)n(C)n(-c5ccccc5)c4=O)c4ccccc4n3)ccc2c1 | 11.5%

Row | Structure (SMILES) | activity change, negative = inhibition
89 | COc1ccc(N2Cc3ccccc3C2=O)cc1 | -7.95%
90 | O=C(NCc1ccccc1Cl)C1CCCN1S(=O)(=O)c1ccc(F)cc1 (stereo not drawn) | 0.031%
91 | CCc1cc(C(=O)Nc2ncccc2O)sc1C | 61.7%
92 | O=C(Nc1ncccc1O)c1ccc(S(=O)(=O)NCc2ccco2)cc1 | 78%
93 | COCCn1c(SCC(=O)N2CCc3ccccc32)nc2c(c1=O)SC(C)C2 (stereo not drawn) | 16%
94 | COc1ccc(-c2csc3ncnc(NCCCO)c23)cc1 | -88%
95 | COc1ccc(-c2oc3ncnc(NCCN4CCOCC4)c3c2-c2ccc(OC)cc2)cc1 | -6.05%
96 | COc1ccc(-c2cc(C(F)(F)F)n3nc(C(=O)N4CCOCC4)nc3n2)cc1 | -5.43%
97 | Cc1ccccc1C(=O)N1CCN(c2ccc(NC(=O)CSc3ccc(Cl)cc3)cc2)CC1 | -33.2%
98 | CN(Cc1ccccc1)c1nc(N)c([N+](=O)[O-])c(NCc2ccccc2)n1 | 13.6%
99 | CCC(C)Nc1nc(-c2ccccn2)nc2ccccc12 (stereo not drawn) | -89.1%
100 | Cc1ccc(C)c(S(=O)(=O)N2CCN(CC(=O)N3CCc4ccccc4C3)CC2)c1 | 4.86%
101 | CCOc1ccc(OCC(=O)Nc2nccs2)cc1 | 3.42%
102 | O=C(c1ccc(COc2ccccc2Cl)o1)N1CCCC1 | 26.2%
103 | Cc1cc(C)n2nc(CC(=O)NC3CCCCCC3)nc2n1 | -3.96%
104 | CCOC(=O)c1cn2nc(N3CCCCC3)ccc2n1 | -16.5%
105 | COc1ccc(CCC(=O)Nc2ccc(C)c([N+](=O)[O-])c2)cc1 | -3.49%
106 | O=C(C=C1SCCS1)/C=C/c1ccco1 | -8.35%
107 | Cc1ccccc1Cn1c(O)c(N=NC(=S)Nc2ccccc2F)c2ccccc21 | 11.9%
108 | CCc1ccc(C(=O)COC(=O)c2cccc(N3C(=O)c4c(C)nc5ccccc5c4C3=O)c2)cc1 | 239%
